# According to paper PMC5540273 (PLoS ONE, 2017):
# What was measured:
# Details in all cases: concentration: 1 μM, replicates: in singlicate; n = 1
# DAPK2 = tested on: DAPK2
# DAPK3 = tested on: DAPK3
# DCAMKL1 = tested on: T1, DCAMKL1
# T1 construct: gene DCLK1
# DCAMKL2 = tested on: T2, DCAMKL2
# T2 construct: gene DCLK2
# DCAMKL3 = tested on: T3, DCAMKL3
# T3 construct: gene DCLK3
# DDR1 = tested on: DDR1
# DDR2 = tested on: DDR2
# DLK = tested on: T4, DLK
# T4 construct: gene MAP3K12
# DMPK2 = tested on: T5, DMPK2
# T5 construct: gene CDC42BPG
# DMPK = tested on: DMPK
# DRAK1 = tested on: T6, DRAK1
# T6 construct: gene STK17A
# DRAK2 = tested on: T7, DRAK2
# T7 construct: gene STK17B
# DYRK1A = tested on: DYRK1A
# DYRK1B = tested on: DYRK1B
# DYRK2 = tested on: DYRK2
# EGFR = tested on: EGFR
# EIF2AK1 = tested on: EIF2AK1
# EPHA1 = tested on: EPHA1
# EPHA2 = tested on: EPHA2
# EPHA3 = tested on: EPHA3
# 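Also: KINOMEscan kinase panel screen.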
compound,measurement,setting,value
O=C1NC(=O)C(N2CCc3ccccc32)=C1c1ccccc1Cl [SB-373598],%Inh,DAPK2,23%
same,%Inh,DAPK3,4%
same,%Inh,DCAMKL1,10%
same,%Inh,DCAMKL2,0%
same,%Inh,DCAMKL3,11%
same,%Inh,DDR1,12%
same,%Inh,DDR2,14%
same,%Inh,DLK,0%
same,%Inh,DMPK2,12%
same,%Inh,DMPK,26%
same,%Inh,DRAK1,0%
same,%Inh,DRAK2,0%
same,%Inh,DYRK1A,18%
same,%Inh,DYRK1B,0%
same,%Inh,DYRK2,6%
same,%Inh,EGFR,25%
same,%Inh,EIF2AK1,0%
same,%Inh,EPHA1,10%
same,%Inh,EPHA2,27%
same,%Inh,EPHA3,12%
CC(=O)Nc1nc2cnc(Nc3cc(NC(=O)c4cccc(CCC#N)c4)ccc3C)nc2s1,%Inh,DAPK2,6%
same,%Inh,DAPK3,8%
same,%Inh,DCAMKL1,12%
same,%Inh,DCAMKL2,13%
same,%Inh,DCAMKL3,12%
same,%Inh,DDR1,100%
same,%Inh,DDR2,86%
same,%Inh,DLK,0%
same,%Inh,DMPK2,3%
same,%Inh,DMPK,12%
same,%Inh,DRAK1,0%
same,%Inh,DRAK2,0%
same,%Inh,DYRK1A,0%
same,%Inh,DYRK1B,42%
same,%Inh,DYRK2,0%
same,%Inh,EGFR,6%
same,%Inh,EIF2AK1,21%
same,%Inh,EPHA1,0%
same,%Inh,EPHA2,34%
same,%Inh,EPHA3,0%
Nc1nc(-c2nccs2)c(-c2ccnc3ccccc23)s1 [GW693542],%Inh,DAPK2,0%
same,%Inh,DAPK3,10%
same,%Inh,DCAMKL1,13%
same,%Inh,DCAMKL2,0%
same,%Inh,DCAMKL3,6%
same,%Inh,DDR1,9%
same,%Inh,DDR2,5%
same,%Inh,DLK,33%
same,%Inh,DMPK2,6%
same,%Inh,DMPK,100%
same,%Inh,DRAK1,9%
same,%Inh,DRAK2,0%
same,%Inh,DYRK1A,20%
same,%Inh,DYRK1B,25%
same,%Inh,DYRK2,7%
same,%Inh,EGFR,26%
same,%Inh,EIF2AK1,3%
same,%Inh,EPHA1,5%
same,%Inh,EPHA2,3%
same,%Inh,EPHA3,0%
COc1ccc(C2=C(Nc3cccc(C(=O)O)c3)C(=O)NC2=O)cc1 [SB-390765],%Inh,DAPK2,5%
same,%Inh,DAPK3,0%
same,%Inh,DCAMKL1,32%
same,%Inh,DCAMKL2,0%
same,%Inh,DCAMKL3,0%
same,%Inh,DDR1,0%
same,%Inh,DDR2,19%
same,%Inh,DLK,0%
same,%Inh,DMPK2,12%
same,%Inh,DMPK,4%
same,%Inh,DRAK1,19%
same,%Inh,DRAK2,7%
same,%Inh,DYRK1A,9%
same,%Inh,DYRK1B,0%
same,%Inh,DYRK2,20%
same,%Inh,EGFR,0%
same,%Inh,EIF2AK1,11%
same,%Inh,EPHA1,7%
same,%Inh,EPHA2,9%
same,%Inh,EPHA3,11%
COc1cccc(NC(=O)NC2CCN(c3ccnc(Nc4ccc(F)cc4)n3)C2)c1 (centres unmarked) [GSK1379721],%Inh,DAPK2,0%
same,%Inh,DAPK3,2%
same,%Inh,DCAMKL1,11%
same,%Inh,DCAMKL2,2%
same,%Inh,DCAMKL3,0%
same,%Inh,DDR1,17%
same,%Inh,DDR2,38%
same,%Inh,DLK,0%
same,%Inh,DMPK2,13%
same,%Inh,DMPK,0%
same,%Inh,DRAK1,0%
same,%Inh,DRAK2,0%
same,%Inh,DYRK1A,0%
same,%Inh,DYRK1B,30%
same,%Inh,DYRK2,26%
same,%Inh,EGFR,17%
same,%Inh,EIF2AK1,0%
same,%Inh,EPHA1,12%
same,%Inh,EPHA2,0%
same,%Inh,EPHA3,0%
Cc1csc(-c2nc(Nc3ccncc3)c3ccccc3n2)n1 [GW869640],%Inh,DAPK2,26%
same,%Inh,DAPK3,48%
same,%Inh,DCAMKL1,29%
same,%Inh,DCAMKL2,28%
same,%Inh,DCAMKL3,30%
same,%Inh,DDR1,22%
same,%Inh,DDR2,35%
same,%Inh,DLK,0%
same,%Inh,DMPK2,35%
same,%Inh,DMPK,17%
same,%Inh,DRAK1,10%
same,%Inh,DRAK2,0%
same,%Inh,DYRK1A,18%
same,%Inh,DYRK1B,0%
same,%Inh,DYRK2,29%
same,%Inh,EGFR,1%
same,%Inh,EIF2AK1,14%
same,%Inh,EPHA1,0%
same,%Inh,EPHA2,0%
same,%Inh,EPHA3,30%
COc1cc2ncn(-c3cc(OCC4CCCO4)c(C(N)=O)s3)c2cc1OC (centres unmarked) [GSK204607],%Inh,DAPK2,0%
same,%Inh,DAPK3,2%
same,%Inh,DCAMKL1,18%
same,%Inh,DCAMKL2,0%
same,%Inh,DCAMKL3,0%
same,%Inh,DDR1,0%
same,%Inh,DDR2,21%
same,%Inh,DLK,33%
same,%Inh,DMPK2,0%
same,%Inh,DMPK,0%
same,%Inh,DRAK1,0%
same,%Inh,DRAK2,0%
same,%Inh,DYRK1A,0%
same,%Inh,DYRK1B,0%
same,%Inh,DYRK2,14%
same,%Inh,EGFR,20%
same,%Inh,EIF2AK1,0%
same,%Inh,EPHA1,3%
same,%Inh,EPHA2,10%
same,%Inh,EPHA3,16%
COc1ccc(CNC(=O)NC2CCN(c3ccnc(Nc4cc(OC)c(OC)c(OC)c4)n3)C2)cc1 (centres unmarked) [GSK1379748],%Inh,DAPK2,0%
same,%Inh,DAPK3,10%
same,%Inh,DCAMKL1,5%
same,%Inh,DCAMKL2,0%
same,%Inh,DCAMKL3,0%
same,%Inh,DDR1,1%
same,%Inh,DDR2,45%
same,%Inh,DLK,100%
same,%Inh,DMPK2,2%
same,%Inh,DMPK,0%
same,%Inh,DRAK1,10%
same,%Inh,DRAK2,0%
same,%Inh,DYRK1A,6%
same,%Inh,DYRK1B,32%
same,%Inh,DYRK2,0%
same,%Inh,EGFR,31%
same,%Inh,EIF2AK1,0%
same,%Inh,EPHA1,1%
same,%Inh,EPHA2,14%
same,%Inh,EPHA3,0%
O=C(Nc1ccc2c(c1)OCO2)NC1CCN(c2ccnc(Nc3ccc(F)cc3)n2)C1 (centres unmarked) [GSK1379724],%Inh,DAPK2,0%
same,%Inh,DAPK3,0%
same,%Inh,DCAMKL1,0%
same,%Inh,DCAMKL2,7%
same,%Inh,DCAMKL3,32%
same,%Inh,DDR1,0%
same,%Inh,DDR2,52%
same,%Inh,DLK,24%
same,%Inh,DMPK2,9%
same,%Inh,DMPK,0%
same,%Inh,DRAK1,0%
same,%Inh,DRAK2,0%
same,%Inh,DYRK1A,27%
same,%Inh,DYRK1B,0%
same,%Inh,DYRK2,3%
same,%Inh,EGFR,0%
same,%Inh,EIF2AK1,0%
same,%Inh,EPHA1,18%
same,%Inh,EPHA2,16%
same,%Inh,EPHA3,0%
Cc1cccc(-c2nc(-c3ccc(S(C)(=O)=O)cc3)sc2-c2ccnc(NCCc3ccccc3)c2)c1,%Inh,DAPK2,15%
same,%Inh,DAPK3,0%
same,%Inh,DCAMKL1,5%
same,%Inh,DCAMKL2,0%
same,%Inh,DCAMKL3,8%
same,%Inh,DDR1,98.1%
same,%Inh,DDR2,79%
same,%Inh,DLK,0%
same,%Inh,DMPK2,10%
same,%Inh,DMPK,16%
same,%Inh,DRAK1,0%
same,%Inh,DRAK2,10%
same,%Inh,DYRK1A,0%
same,%Inh,DYRK1B,51%
same,%Inh,DYRK2,0%
same,%Inh,EGFR,0%
same,%Inh,EIF2AK1,1%
same,%Inh,EPHA1,0%
same,%Inh,EPHA2,0%
same,%Inh,EPHA3,9%
